Most compounds without a hit are left out; they make up all but 4.2% or so of the library.
S1P4 antagonist: S1P4 receptor antagonists, primary screen, cell-based; Sphingosine 1-phosphate receptor 4 (Homo sapiens), O95977; S1P4-expressing cells, antagonist mode, reporter read-out; inhibition, % at 4.98 µM; 220,000 compounds, 0.26% hits; in the data active = inhibition above about 29%
Target sequence (O95977 whole entry, looked up): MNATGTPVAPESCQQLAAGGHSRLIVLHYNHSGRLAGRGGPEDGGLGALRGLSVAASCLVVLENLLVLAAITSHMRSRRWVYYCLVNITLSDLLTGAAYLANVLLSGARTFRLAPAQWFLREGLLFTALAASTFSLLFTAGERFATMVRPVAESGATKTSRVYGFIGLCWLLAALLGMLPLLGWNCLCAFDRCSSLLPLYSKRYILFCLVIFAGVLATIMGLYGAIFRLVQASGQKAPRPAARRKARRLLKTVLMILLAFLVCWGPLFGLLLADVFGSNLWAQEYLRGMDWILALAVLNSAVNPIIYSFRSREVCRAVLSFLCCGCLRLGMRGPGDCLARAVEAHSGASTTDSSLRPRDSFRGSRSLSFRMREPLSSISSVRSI
Hsp70 act: Hsp70 transcriptional activators, primary screen, cell-based, HeLa, Hsp70 promoter luciferase, luminescence, 10 µM; HeLa Hsp70 promoter luciferase reporter; scaled: vehicle 0, proteasome-inhibitor control 100%; activation, % at 10 µM; 200,000 compounds, 0.04% hits; AID 1203, 2008;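 active = activation above the mean across all tested compounds plus 3 SD, cutoff set per campaign, cut at about 5.5% in these data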
CHOP inh: inhibitors of CHOP promoter induction, primary screen, cell-based, unfolded protein response, luciferase reporter; 220,000 compounds, 3.8% hits; inhibition, % at 10 µM; CHO-K1 CHOP-promoter luciferase, tunicamycin-induced, 15-18 h;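 active = compounds that reduced the stress-induced luciferase reporter signal by more than about 70% of percent inhibition, limit read from the data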
S1P4 ag: S1P4 receptor agonists, primary screen, cell-based; Sphingosine 1-phosphate receptor 4 (Homo sapiens), O95977; S1P4-expressing cell line, agonist reporter assay; activation, % at 4.98 µM; 220,000 compounds, 0.35% hits; AID 1509, 2009; in the data active = activation above about 11%
Numbers stand for hits; – = inactive; · = no result given.

SMILES	S1P4 antagonist	Hsp70 act	CHOP inh	S1P4 ag
COc1ccc(CNCCC(c2ccc(F)cc2)c2ccc(OC)cc2)cc1 (stereo unspecified)	–	–	–	–
O=C(CCC(=O)OCC(=O)c1ccc(F)cc1)NC1CCCCC1	–	–	–	–
COc1ccccc1CNC(=O)COC(=O)[C@H](Cc1c[nH]c2ccccc12)NC(=O)c1cccs1	–	–	–	–
COc1ccc(NC(=O)C2C(=O)NC3(C)CC2c2ccccc2O3)cc1 (stereo unspecified)	–	–	–	–
COc1ccc(-c2noc(CCCC(=O)Nc3ccc(C(N)=O)cc3)n2)cc1	–	–	82.2	–
Cc1onc(-c2c(F)cccc2Cl)c1C(=O)Nc1nc2c(s1)CCCC2	–	–	84	–
Cc1c(Br)c(C(F)(F)F)nn1CC(=O)N1CCCC1	–	–	–	–
CSc1ccc(S(=O)(=O)NC2CCCCCC2)cc1	–	–	78.0	–
Cc1ccc(-n2nnnc2SCC(=O)N2CCCCC2)cc1	–	–	–	–
O=C(Nc1ccc(O)c(-c2nc3ccccc3s2)c1)c1cccs1	–	–	–	–
CC(=O)c1csc(COc2cc(Cl)cc(Cl)c2)n1	–	·	–	–
O=C1c2cccc3cccc(c23)C(=O)N1/N=C/c1ccc(O)cc1O	–	–	70.2	–
Cc1ccc(S(=O)(=O)N2CCCC2)cc1[N+](=O)[O-]	–	–	–	–
Cn1c(=O)c2c(nc(N3CCCCC3)n2CCSc2nc3ccccc3s2)n(C)c1=O	–	–	–	–
Cc1ccc(CN2C(=O)CSc3ccc(C(=O)NCCN4CCOCC4)cc32)cc1	–	–	–	–
CCCCNC(=O)C(=O)N/N=C/c1cccc(Br)c1	–	–	70.6	–
O=C(Nc1cccc(S(=O)(=O)N2CCCCC2)c1)Nc1ccc(Cl)cc1Cl	–	–	88.0	–
Cc1ccc(C)c(NC(=S)NNC(=O)c2csc3c2CCC(C)C3)c1 (stereo unspecified)	–	–	89.9	–
Cc1cc(C)nc(N(C#N)Cc2ccc(Br)cc2)n1	–	–	–	–
Cc1cc(=O)n2c(C(=O)Nc3ccc(C(=O)OC(C)C)cc3)c(C(=O)Nc3ccccc3)sc2n1	–	–	96.0	–
O=C(COC(=O)c1ccccc1C(=O)c1ccc(Cl)c([N+](=O)[O-])c1)NC1CC1	–	–	106	–
Cc1ccccc1NC(=S)N(Cc1cccs1)C1CCCCC1	–	–	–	–
CCOC(=O)/C(C#N)=C/c1c(Oc2cccc(C)c2)nc2c(C)cccn2c1=O	–	–	77	–
O=C(Cn1ncc(N2CCOCC2)c(Cl)c1=O)c1ccc(Cl)cc1	–	–	–	–
Cc1ccccc1S(=O)(=O)c1c(C)cc(C)n(C)c1=O	–	–	–	–
SMILES	S1P4 antagonist	Hsp70 act	CHOP inh	S1P4 ag
COc1ccc(/C=C2\SC(=S)N(CCCC(=O)NNC(=O)c3ccccc3O)C2=O)cc1	–	–	106	–
CCOC(=O)c1sc(Nc2ccc(OCC)cc2)nc1C	–	–	73.2	–
O=C(NCCNC(=O)c1cc(OCC(F)(F)F)ccc1OCC(F)(F)F)Nc1ccc(OC(F)(F)F)cc1	–	–	90.4	–
CCOC(=O)c1c(N)sc(C(O)(C(F)(F)F)C(F)(F)F)c1-c1ccc(OC)cc1OC	–	–	–	–
Cc1cccc(NC(=O)CN2C(=O)S/C(=C\C(=O)Nc3ccc(Cl)cc3)C2=O)c1	–	–	–	–
O=C(Cn1cc(SCc2ccc(F)cc2)c2ccccc21)N1CCOCC1	–	–	–	–
O=C(Nc1ccc(S(=O)(=O)N2CCCC2)cc1)C1CCCN1C(=O)c1cccs1 (stereo unspecified)	–	–	–	–
OC(CNCc1ccc2c(c1)OCO2)COc1ccc(F)cc1 (stereo unspecified)	–	·	–	–
O=C(CSc1ccc(-c2ccccc2)nn1)c1cccs1	–	–	–	–
Cc1cccc(C)c1Nc1c(-c2ccccn2)nc2ccccn12	–	–	71.4	–
FC(F)(F)c1cccc(NC(=S)N2CCN(c3ccccc3)CC2)c1	–	–	80	–
Cc1nn(C(C)(C)C)c(OC(=O)c2cccs2)c1Sc1ccccc1	–	–	80.8	–
Cc1cc(C)nc(N2CCC(C(=O)NC3CCCc4ccccc43)CC2)n1 (stereo unspecified)	–	–	73	–
O=c1[nH]c2ccccc2n1CCC1CCCCC1	–	–	86.4	–
CC/C(=C(\c1ccccc1)c1ccc(OCCN(C)C)cc1)c1ccccc1	·	·	–	·
O=C(NNS(=O)(=O)c1ccc2ccccc2c1)c1cccs1	–	–	–	–
C=CCSc1nnc(NC(=O)Cn2cnc3c2c(=O)n(C)c(=O)n3C)s1	–	–	–	–
Cc1ccccc1-c1cc(C(=O)Nc2sc(C)c(C)c2C(N)=O)c2ccccc2n1	–	–	74.8	–
O=C(N/N=C/c1c[nH]c2ccccc12)C1CC1c1ccccc1 (stereo unspecified)	–	–	–	–
CN(C)S(=O)(=O)c1cccc(C(=O)Nc2cc(Cl)cc(Cl)c2)c1	–	–	71.3	–
COc1ccc(NC(=O)CSc2ncnc3c2cnn3Cc2ccccc2)cc1OC	–	–	–	–
CC(C)(C)C(C(Oc1ccc(Cl)cc1)n1cncn1)n1nnnc1C(c1cccc(Cl)c1)N1CCCCC1 (stereo unspecified)	–	–	–	–
COc1cc(OC)cc(-n2nnnc2SCC(=O)NCc2cccs2)c1	–	–	–	–
COc1cc2c3nnc(-c4ccc(F)cc4)c-3cn(Cc3ccccc3F)c2cc1OC	–	–	87.8	–
CC1Oc2ccccc2N(Cc2ccccc2Cl)C1=O (stereo unspecified)	–	–	89	–
SMILES	S1P4 antagonist	Hsp70 act	CHOP inh	S1P4 ag
CCOC(=O)NC(NCCc1ccccc1)(C(F)(F)F)C(F)(F)F	–	–	70.5	–
CCCNS(=O)(=O)c1ccc(CCC(=O)Nc2cc(Cl)ccc2Oc2ccccc2)cc1	–	–	90	–
Cc1ccc(NC(=O)CSc2nn(-c3ccccc3)c(=S)s2)cc1S(=O)(=O)N(C)C	–	–	75.6	–
S=C(Nc1ccccc1Cl)Nc1ccc(Cl)cc1Cl	–	–	–	–
CCC(Sc1nc(C)cc(=O)[nH]1)C(=O)Nc1ccc(Cl)cn1 (stereo unspecified)	–	–	–	–
CC(C)(C)NC(=O)NC(=O)COc1ccc(Br)cc1Br	–	–	83	–
O=C(CC1CCCCC1)N1CCC(c2nc(-c3ccc(S(=O)(=O)N4CCCC4)cc3)no2)CC1	–	–	95.1	–
O=C(O)CCc1nc2cccnc2n1Cc1ccccc1	–	–	–	–
CN(C)/C=N/C(=S)Nc1ccccc1	–	–	–	–
Cc1ccc(Nc2c(-c3ccccn3)nc3cccc(C)n23)cc1	–	–	94.2	–
COc1ccc(OC)c(-c2cc(C3CCN(c4cc(Cl)nc(N)n4)CC3)[nH]n2)c1	–	–	72.8	–
